Screens as filed in PubChem BioAssay.
Compounds with a hit are over-represented: about 12% of the library has one in this group of screens.
VP16 counter: counter-screen for ROR gamma inhibitors: Gal4-VP16 reporter | Drosophila S2 Gal4-VP16 UAS-luciferase, luminescence, 20 h | Potency, µM (series often up to 53.6 µM), without a hit: top-dose activity, negative = inhibition, usual class: inhibitors | hit rate 3.5% among 310,000 | AID 2546;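 further: Gal4-VP16 expression switched on by copper sulfate through the metallothionein promoter; nearly all actives have a fitted effect of over 50% in size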
ALDH1A1 inh: ALDH1A1 (human) enzyme inhibition. P00352. Purified ALDH1A1, NADH fluorescence, propionaldehyde substrate. Potency, µM (top dose mostly 75.3 µM), without a hit: at the top dose activity, negative = inhibition, hits mostly inhibitors. hit rate 7.3% among 220,000. AID 1030; active means well fitted inhibition curve with a large enough effect, not every such curve was filed as active; inconclusive means small, poorly fitted or top-dose-only effect, or another doubt; inactive means no such curve, though single readings can be large or run the other way;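 further: plate controls were no enzyme wells and a reference inhibitor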
RORgamma inh: ROR gamma (mouse) transcription inhibition | P51450 | Drosophila S2 Gal4-RORgamma UAS-luciferase reporter, 20 h | Potency, µM (highest dose often 53.6 µM), without a hit: at the top dose activity change, negative = inhibition, usual class: inhibitors | hit rate 5.4% among 310,000 | AID 2551; further: nearly all actives have a fitted effect of over 60% in size
Target sequence (P51450 whole entry, looked up, the tested form may be a part): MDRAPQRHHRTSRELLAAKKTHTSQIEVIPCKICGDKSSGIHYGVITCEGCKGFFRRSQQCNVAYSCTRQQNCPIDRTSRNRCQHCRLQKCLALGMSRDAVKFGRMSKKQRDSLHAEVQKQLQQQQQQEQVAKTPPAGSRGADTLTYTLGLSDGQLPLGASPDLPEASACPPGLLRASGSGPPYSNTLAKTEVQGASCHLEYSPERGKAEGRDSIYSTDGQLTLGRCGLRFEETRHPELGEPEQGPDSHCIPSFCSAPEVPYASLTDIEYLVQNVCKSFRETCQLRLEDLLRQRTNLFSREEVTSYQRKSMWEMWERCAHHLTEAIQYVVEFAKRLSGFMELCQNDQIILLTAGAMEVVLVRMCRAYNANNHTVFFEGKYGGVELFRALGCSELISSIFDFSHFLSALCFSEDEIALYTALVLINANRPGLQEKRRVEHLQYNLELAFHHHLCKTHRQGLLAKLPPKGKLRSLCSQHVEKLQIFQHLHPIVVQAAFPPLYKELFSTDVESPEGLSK
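Stably transfected Drosophila Schneider cells are the test system, with ROR gamma fused to Gal4 and luciferase under UAS control; luminescence is read after 20 hr of 700 uM copper sulfate induction at ambient temperature.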
PLK1 PBD block: blocks phosphopeptide binding to human PLK1 polo-box domain; P53350; Plk1 PBD binding of FITC phosphopeptide, fluorescence polarization; Potency, µM, inactives show max response, negative = inhibition, usual class: inhibitors; hit rate 2.8% among 360,000; AID 720504; further: series mostly up to about 57 µM; nearly all actives have a fitted effect of over 65% in size
Sfp PPTase inh: Sfp phosphopantetheinyl transferase inhibition; Potency, µM, for inactives: largest response in the series, negative = inhibition, actives largely listed as inhibitors; Biochemical Sfp PPTase activity, qHTS; Q9F4F7; hit rate 3.5% among 310,000; AID 1490;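 further: the enzyme is Sfp with the accession as filed and its product quenches rhodamine fluorescence; 0% = enzyme reaction without inhibitor and -100% = no enzyme wells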
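With Hepes-Na pH 7.6 buffer containing 10 mM MgCl2, Sfp (15 nM) modified BHQ-2-YbbR (12.5 uM) using rhodamine-CoA (5 uM). Two reads 30 minutes apart at 525/598 nm yielded each well's rate.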
* marks the source's active call; other numbers are inactive results; ? = inconclusive; nt = not tested or not shown; [ ] = remark or other dose. Unless noted, the call rests on the fitted dose curve; in most records, active means well fitted curve in the direction sought with a large enough effect; inconclusive means small, poorly fitted or top-dose-only effect, or another doubt; inactive means no such curve, though single readings can be large; an effect the other way counts as inactive or inconclusive. Unless noted, on the % scale 0 is the no-effect control and ±100 the full control effect; potency means the concentration at half of the fitted maximal effect.

SMILES | VP16 counter | ALDH1A1 inh | RORgamma inh | PLK1 PBD block | Sfp PPTase inh
Cc1nc(N=Nc2cc([N+](=O)[O-])ccc2Cl)c(COP(=O)(O)O)c(C=O)c1O | -0.5% | nt | -23.9% | nt | -21.1%
Cc1nc(=S)c2ccccc2[nH]1 | ? | 7.08µM* | 10µM* | -4.3% | -21.7%
CCOc1ccc2nc(N/C(N)=N/C(=S)Nc3cccc(C)c3)nc(C)c2c1 | 3.55µM* | -2.9% | 1.58µM* | 1.4% | 2.6%
CC(C)C[C@@H](CN)NC(=O)c1nc[nH]c1C(=O)N[C@@H](C)C(=O)CNC[C@H](CC(C)C)NC(=O)c1nc[nH]c1C(=O)N[C@@H](CC(=O)O)C(=O)O | nt | nt | nt | -16.0% | nt
Cc1ccc(SC2CC(=O)N(c3ccc4c(c3)OCCO4)C2=O)cc1 (stereo not drawn) | ? | 2.51µM* | -84.2% | -21.9% | 15.2%
CCNC(=S)N/N=C/c1cccc(OCc2c(F)cccc2Cl)c1 | 0.708µM* | 17.9% | 0.708µM* | -14.4% | 5.3%
COc1cccc(/C=N/NC(=S)NCCc2ccccc2)c1 | ? | nt | 15.8µM* | -10.3% | -0.5%
CCC(c1nnnn1C(C)(C)CC)N(CCCN1CCOCC1)Cc1cc2cccc(C)c2[nH]c1=O (stereo not drawn) | 11.5% | ? | -0.1% | -16.1% | -9.3%
COc1ccc(CN2CCN(Cc3c[nH]c4ccccc34)CC2)cc1 | 1.9% | nt | -6.2% | -12.5% | 50.1µM*
CCN1CCCC1CN(Cc1cc2ccc(C)cc2[nH]c1=O)C(=S)Nc1ccc(OC)cc1OC (stereo not drawn) | -12.5% | 20µM* | 6.4% | -5.9% | -16.4%
CC(=O)Nc1cccc(-c2ccnc3c2CC(C)(C(=O)NCc2ccc(F)c(F)c2)O3)c1 (stereo not drawn) | nt | nt | nt | -2.3% | nt
COc1ccc(C(NC(C)=O)c2ccc3cccnc3c2O)c(OC)c1 (stereo not drawn) | 4.47µM* | -6.4% | ? | -1.2% | 5.7%
Nc1c(-c2cccc([N+](=O)[O-])c2)nc2ccccn12 | -5.5% | 7.51µM* | -4.2% | -1.6% | -17.4%
O=c1ccc2cc(S(=O)(=O)NCc3ccccc3)ccc2[nH]1 | -1.1% | nt | -18.0% | -12.3% | 3.5%
Cn1c(=O)c(-c2ccc(Cl)cc2)nc2cnc(Oc3cccc(Cl)c3)nc21 | -8.4% | -14.0% | -2.1% | nt | 11.8%
COc1ccc(C(=O)NCCc2cn3ccccc3n2)cc1 | -1.4% | nt | -0.3% | 29.9µM* | -4.2%
OCCN=c1cc(-c2ccccc2)oc2ccc(Cl)cc12 | -11.7% | 4.3% | 2.4% | -6.7% | 89.1µM*
CC1CCCCN1C(=O)CSc1nnc(-c2c[nH]c3ccccc23)o1 (stereo not drawn) | ? | 25.1µM* | ? | -12.9% | -0.6%
N[C@@H](Cc1[nH]nc2ccccc12)C(=O)O | nt | -8.1%[13.5 µM] | nt | nt | nt
COc1ccccc1C(NC(C)=O)c1cc(Cl)c2cccnc2c1O (stereo not drawn) | 2.82µM* | nt | 2.24µM* | -1.4% | 12.2%
Cc1ccc(-c2nc(CN3CCCCC3)cc(CN3CCCCC3)c2O)cc1 | ? | ? | ? | -11.7% | 39.8µM*
O=C(O)c1ccc(N/N=C/c2ccc(-c3ccc(Br)cc3)o2)cc1 | -4.0% | nt | ? | ? | 1.5%
O=C(/C=C/c1ccc2c(c1)OCO2)c1ccc[nH]1 | -3.5% | 4.7% | ? | -27.1% | -3.7%
O=C(COc1ccc([N+](=O)[O-])cc1)Nc1ccc(C(=O)Nc2ccccc2C(=O)O)cc1 | -1.4% | 12.6µM* | 13.8% | -11.6% | -7.8%
C=CCC(C)(NCc1ccccc1)c1ccccc1 (stereo not drawn) | 7.8% | 7.0% | -36.6% | 21.2µM* | 2.0%
SMILES | VP16 counter | ALDH1A1 inh | RORgamma inh | PLK1 PBD block | Sfp PPTase inh
CCOC(=O)C1(CCCc2ccccc2)CCN(C(=O)c2n[nH]c(CC)c2C)CC1 | nt | nt | nt | -2.1% | nt
CCOc1ccc(C(=O)/C=C/c2ccc(OC)c(OC)c2)cc1 | 0.3%[10 µM] | -5.7% | 7.7% | -1.0% | -21.5%
O=C(CSc1ccc(F)cc1)N1CCN(S(=O)(=O)c2ccccc2)CC1 | 0.2% | 2.82µM* | -5.1% | -18.1% | -2.4%
Oc1cccc2c(NC(=S)Nc3ccc(OC(F)F)cc3)cccc12 | 11.2µM* | ? | ? | 0.0% | 56.2µM*
Cc1nnc(C)n1/N=C/c1ccccc1 | -4.3% | 0.1% | -10.0% | -4.6% | 23.8%
S=c1[nH]nc(-c2cccnc2)n1/N=C/C=C/c1ccccc1 | ? | -15.7% | 4.47µM* | -16.3% | -25.2%
CCC(=O)NCC(=O)OCC(=O)c1ccccc1 | -13.9% | 11.2% | -5.1% | 2.99µM* | -0.4%
Oc1cc2c(cc1C(c1ccc(Cl)c(Cl)c1)N1CCCC1)OCO2 (stereo not drawn) | ? | 0.794µM* | ? | 1.19µM* | ?
Brc1ccc(-c2nc3c4ccccc4ccn3c2Cc2ccccc2)cc1 | nt | nt | nt | 4.4% | nt
OC[C@@H]1CN(Cc2ccc(-c3ccccc3)cc2)C[C@H](n2cnc3c(NCc4ccncc4)ncnc32)O1 | nt | nt | nt | -1.7% | nt
Cc1sc2nc(CSc3ccccc3)nc(N3CCN(C)CC3)c2c1C | -3.5% | -1.3% | -5.8% | -10.7% | 4.7%
CN1CCN(c2ncc3nc(-c4ccccc4)c(=O)n(C4CC4)c3n2)CC1 | 3.6% | ? | -6.1% | nt | 1.1%
COc1ccc(C(=O)NCCSc2ccccn2)cc1 | ? | 11.7% | 12.6µM* | -10.4% | 14.3%
S=C(Nc1cccc(Cl)c1)N1CCN(Cc2ccccc2)CC1 | ? | -9.3% | 10µM* | 0.2% | 14.6%
COc1cccc(Cn2c(=O)c(C)nc3cnc(N4CCN(C)CC4)nc32)c1 | 3.4% | ? | -15.7% | nt | 3.5%
CO[C@@H]1[C@@H]2OP(=O)(O)OC[C@H]2O[C@H]1n1c(Sc2ccc(Cl)cc2)nc2c(N)ncnc21 | -3.5% | 1.9% | 11.8% | nt | 19.2%
CCOC(=O)C1CCCN(C/C(O)=C(\C#N)c2nc(-c3ccc(Cl)cc3)cs2)C1 (stereo not drawn) | ? | -2.7% | 22.4µM* | -16.0% | 18.1%
COC(=O)C[C@@H]1C=C[C@H](NC(=O)c2ccccc2)[C@@H](CO)O1 | nt | nt | nt | -4.6% | nt
CCOC(=O)Cn1nnnc1CN(Cc1ccccc1)Cc1cc2cc(CC)ccc2[nH]c1=O | 1.7% | ? | 11.6% | -0.2% | 2.7%
Cc1cc(=O)[nH]c(SCC(=O)Nc2cccc3ccccc23)c1C#N | -8.6% | ? | 26.7% | -11.6% | 50.1µM*
CCOc1ccc(C(Nc2cccnc2)c2cc(Cl)c3cccnc3c2O)cc1 (stereo not drawn) | ? | 1.26µM* | 5.62µM* | 4.74µM* | ?
Cc1ccccc1NC(=S)NNC(=O)c1csc2c1CCC(C)C2 (stereo not drawn) | ? | 20µM* | ? | -16.2% | -1.0%
